Source: PubChem
Most compounds without a hit are left out; they make up all but 12% or so of the library.
JMJD2A Tudor: JMJD2A Tudor domain (human) inhibition; AlphaScreen JMJD2A-Tudor / H3K4me3 peptide binding; Potency, µM (top dose mostly 114 µM), hits mostly inhibitors; 4.4% of 390,000 active; also: nearly all actives have a fitted effect of over 50% in size
Target sequence (O75164 whole entry, looked up, the tested form may be a part): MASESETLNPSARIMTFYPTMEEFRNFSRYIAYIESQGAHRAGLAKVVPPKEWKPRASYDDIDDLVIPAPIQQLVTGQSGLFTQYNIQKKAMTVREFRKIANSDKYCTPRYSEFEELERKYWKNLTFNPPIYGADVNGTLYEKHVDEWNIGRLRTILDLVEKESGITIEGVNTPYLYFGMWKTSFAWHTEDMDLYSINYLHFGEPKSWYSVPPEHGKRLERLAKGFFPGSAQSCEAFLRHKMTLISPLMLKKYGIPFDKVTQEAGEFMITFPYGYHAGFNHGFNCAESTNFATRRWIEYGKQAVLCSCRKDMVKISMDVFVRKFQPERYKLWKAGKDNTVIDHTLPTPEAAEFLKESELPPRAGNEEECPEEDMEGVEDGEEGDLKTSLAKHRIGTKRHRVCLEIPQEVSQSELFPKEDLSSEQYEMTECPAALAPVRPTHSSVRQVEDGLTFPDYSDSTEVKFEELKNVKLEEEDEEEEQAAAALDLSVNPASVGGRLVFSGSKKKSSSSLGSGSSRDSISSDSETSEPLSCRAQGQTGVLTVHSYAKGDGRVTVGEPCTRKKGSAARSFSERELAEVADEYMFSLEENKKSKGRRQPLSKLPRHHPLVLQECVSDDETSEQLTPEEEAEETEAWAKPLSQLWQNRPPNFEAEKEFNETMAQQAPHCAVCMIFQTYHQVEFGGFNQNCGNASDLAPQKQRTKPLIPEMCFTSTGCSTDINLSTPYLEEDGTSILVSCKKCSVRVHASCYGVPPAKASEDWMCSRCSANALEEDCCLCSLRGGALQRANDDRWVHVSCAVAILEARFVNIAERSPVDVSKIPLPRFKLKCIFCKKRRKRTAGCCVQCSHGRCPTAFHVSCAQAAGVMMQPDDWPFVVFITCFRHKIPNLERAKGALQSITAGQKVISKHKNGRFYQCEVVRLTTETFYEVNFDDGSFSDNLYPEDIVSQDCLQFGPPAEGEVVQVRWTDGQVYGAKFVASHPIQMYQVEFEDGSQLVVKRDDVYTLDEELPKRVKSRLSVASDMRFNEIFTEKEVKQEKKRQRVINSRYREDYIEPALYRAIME
BAZ2B inh: inhibitors of human BAZ2B bromodomain. Q9UIF8. Potency, µM (series often up to 114 µM), usual class: inhibitors. 4.4% of 360,000 active. AlphaScreen BAZ2B-H3K14Ac peptide displacement; also: nearly all actives have a fitted effect of over 60% in size
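Inhibition is scored as reduced AlphaScreen emission. The BAZ2B/b-H3(5-23)K14Ac complex (50 nM each) in PBS pH 7.4, 0.01% Tween-20 meets compound (up to 110 uM) for 30 min at RT before bead addition.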
HP1b binding inh: blocks HP1-beta chromodomain binding to methylated histone tails; P83916; AlphaScreen HP1-beta / biotin-H3K9me3 peptide binding; Potency, µM (top dose mostly 114 µM), actives largely listed as inhibitors; 0.56% of 390,000 active; also: nearly all actives have a fitted effect of over 70% in size
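AlphaScreen: HP1-beta (50 nM) preformed 30 min with biotin-H3(1-18)K9me3 peptide (50 nM) in PBS pH 7.4, 0.01% Tween-20. Compound added for 30 min at RT, then streptavidin donor/nickel chelate acceptor beads (10 ug/mL) for 30 min.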
G9a block: G9a (human) methyltransferase inhibition; 8.8% of 350,000 active; Potency, µM (doses to about 102 µM), actives largely listed as inhibitors; G9a H3K9 monomethylation, AlphaScreen, 2 h; AID 504332; Q96KQ7; also: nearly all actives have a fitted effect of over 75% in size
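AlphaScreen read-out: biotin-H3K9 peptide (500 nM) methylation by 20 nM enzyme with 20 uM SAM, 2 h at room temperature after 15 min compound preincubation; anti-monomethyl H3K9 antibody plus donor/acceptor beads, 10 min dark.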
Sfp inh: inhibitors of Bacillus subtilis Sfp phosphopantetheinyl transferase; 3.5% of 310,000 active; Biochemical Sfp PPTase activity, qHTS; Potency, µM, usual class: inhibitors; Q9F4F7;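 also: the enzyme is Sfp with the accession as filed and its product quenches rhodamine fluorescence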
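Fluorescence-quenching assay: 15 nM Sfp-PPTase preincubated 15 min at room temperature with compound, then 5 uM rhodamine-CoA and 12.5 uM BHQ-2-labelled YbbR peptide added. Fluorescence (ex 525/em 598 nm) read at start and after 30 min; difference gives rate.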
Of the large screens only hits and unclear results are named; the others gave an inactive call; ! = a repeat was not active. Calls follow the shape of the dose curve; as a rule, active = well fitted curve in the direction sought with a large enough effect; inconclusive = small, poorly fitted or top-dose-only effect, or another doubt; inactive = no such curve, though single readings can be large; an effect the other way counts as inactive or inconclusive.

COc1cccc(NC(=O)CN2CCN(CC(=O)Nc3ccc(F)cc3)CC2)c1	G9a block 35µM
COc1ccccc1N1CCN(Cc2cc3c(cc2Br)OCCO3)CC1	JMJD2A Tudor inconclusive, BAZ2B inh inconclusive, G9a block inconclusive
C=CCNC(=O)CN1N=C(c2ccc(C)cc2)CCC1=O	none
COc1ccc2[nH]c(C)c(CCN(Cc3cccs3)C(=S)Nc3cccc(F)c3)c2c1	JMJD2A Tudor inconclusive, BAZ2B inh inconclusive, G9a block inconclusive, Sfp inh 39.8µM
CC(=O)N1CCN(C(=O)COC(=O)/C=C/c2ccc(C(F)(F)F)cc2)CC1	none (no result: BAZ2B inh, G9a block, Sfp inh)
CC(C)=NNC(=O)CN1C(=O)NC2NC(=O)NC21 (stereo not given)	G9a block 79µM
CCC(C(=O)NC1CCCCC1)n1c(SCc2cccc(C)c2)nc2ccncc21 (stereo not given)	G9a block 50µM!
Cc1ccccc1-n1c(SCc2c(C)noc2C)nnc1-c1ccncc1	none
C=CC[C@@H]1C=C[C@H](O/N=C\[C@@H](C)[C@H](OCc2ccccc2)C(C)C)[C@H](CO)O1	none (no result: JMJD2A Tudor, BAZ2B inh, HP1b binding inh, G9a block)
Cc1nc2cc(NCc3nc4ccccc4n3Cc3ccccc3)ccc2n1C	JMJD2A Tudor inconclusive, BAZ2B inh 44.7µM, HP1b binding inh inconclusive, Sfp inh inconclusive
COc1cccc(CN2CCNC(=O)C2CC(=O)NCc2cn3ccccc3n2)c1OC (stereo not given)	G9a block inconclusive
C=C1c2cc(OC)ccc2NC(=O)N1CC	G9a block 32µM
CCOC(=O)C1=CN(Cc2ccco2)S(=O)(=O)N(CC)C1c1ccccc1 (stereo not given)	none (no result: BAZ2B inh, G9a block, Sfp inh)
Cc1nn(C(=O)COc2ccccc2Br)c(C)c1Sc1ccccc1	none (no result: Sfp inh)
O=C(OCc1ccccc1F)c1ccc(-c2nnn(Cc3ccccc3)n2)cc1	none (no result: Sfp inh)
Cc1cccc(CC(=O)NC2CC(=O)N(c3cccc(F)c3)C2)c1 (stereo not given)	none (no result: Sfp inh)
Cc1cc(-n2c(C)cc(C(=O)CN3C(=O)NC4(CCCCCC4)C3=O)c2C)no1	BAZ2B inh inconclusive
O=C1C(=Cc2cccs2)C(=O)c2ccccc21	none
CN1CCN(CCCN(Cc2ccco2)C(=S)Nc2ccc(Cl)cc2)CC1	none
CC(=O)C1=C(O)C(=O)N(CCC(=O)O)C1c1ccccc1[N+](=O)[O-] (stereo not given)	BAZ2B inh inconclusive, Sfp inh 11µM
C=CCn1c(SCC(=O)c2ccc(O)c(O)c2)nnc1-c1cccc(C)c1	JMJD2A Tudor inconclusive, BAZ2B inh 50µM, G9a block inconclusive (no result: Sfp inh)
CCCCCOC(=O)CSc1nc2sc3c(c2c(=O)n1Cc1ccccc1)CC(C)(CC)OC3 (stereo not given)	none (no result: Sfp inh)
N#Cc1nc(-c2ccccc2Cl)oc1N1CCCCC1	JMJD2A Tudor inconclusive, BAZ2B inh 22µM, HP1b binding inh inconclusive, G9a block 35µM
Cc1cc(OC(=O)c2ccco2)c(Sc2ccccc2[N+](=O)[O-])c(=O)o1	JMJD2A Tudor inconclusive, BAZ2B inh inconclusive, G9a block 31.6µM, Sfp inh inconclusive
c1cncc(-c2nc(-c3ccc4c(c3)OCCO4)cs2)c1	none
CCOc1ccccc1NC(=O)Cn1cc(C(=O)c2cccc(OC)c2)c(=O)c2ccc(C)nc21	none (no result: Sfp inh)
CC(C)=CCN1CCN(Cc2cn(C(C)C)c3ccccc23)CC1CCO (stereo not given)	none
O=C(OC(c1ccccc1)c1nccc2ccccc12)c1cc([N+](=O)[O-])cc([N+](=O)[O-])c1 (stereo not given)	JMJD2A Tudor inconclusive, BAZ2B inh inconclusive, HP1b binding inh inconclusive, G9a block 10µM
Cc1ccc(C#N)c(SCc2ccccc2F)n1	none (no result: G9a block)
CCc1ccccc1NC(=O)CSc1ncc(S(=O)(=O)c2ccccc2)c(N)n1	G9a block 13µM (no result: Sfp inh)
O=C1CN(C(=O)c2ccc(Br)o2)C(c2ccccc2)c2cc(Cl)ccc2N1 (stereo not given)	BAZ2B inh inconclusive, G9a block 56.2µM, Sfp inh inconclusive
COc1ccc(Cl)cc1NC(=O)NC(C)C	G9a block inconclusive
COc1ccc(NC(=O)CCc2nnc3n(C)c(=O)c4sccc4n23)cc1Cl	none (no result: Sfp inh)
CCOc1cc2sc(N3CCC(C(=O)Nc4ccc(C(C)C)cc4)CC3)nc2cc1Br	BAZ2B inh inconclusive (no result: Sfp inh)
Cc1csc2nc(COC(=O)CNC(=O)c3ccccc3Cl)cc(=O)n12	none (no result: Sfp inh)
CCCCc1ccc(-n2nc3cc(C)c(NC(=O)Cc4ccccc4)cc3n2)cc1	JMJD2A Tudor 50µM, BAZ2B inh inconclusive, G9a block 1.4µM (no result: Sfp inh)
COc1cccc(-n2ccnc2SCC(=O)Nc2ccccc2F)c1	JMJD2A Tudor inconclusive, BAZ2B inh 25µM, HP1b binding inh inconclusive, Sfp inh inconclusive
COC(=O)NC(CC(C)=O)c1ccc(F)cc1 (stereo not given)	none (no result: JMJD2A Tudor, BAZ2B inh, HP1b binding inh, G9a block)
COc1ccccc1Nc1ccc(S(=O)(=O)N2CCCCC2)cc1[N+](=O)[O-]	JMJD2A Tudor 10µM, BAZ2B inh 8.91µM, HP1b binding inh inconclusive, G9a block inconclusive
Cc1ccc(S(=O)(=O)CNC(=S)c2ccc3ccccc3c2)cc1	JMJD2A Tudor inconclusive, BAZ2B inh inconclusive, G9a block 8.9µM, Sfp inh 56µM
COCCn1nnnc1C(c1cccc(OC)c1OC)N1CCN(C(=O)c2ccco2)CC1 (stereo not given)	G9a block 50.1µM
CC(CN1CC(=O)NC(=O)C1)N1CC(=O)NC(=O)C1 (stereo not given)	G9a block 2.8µM (no result: JMJD2A Tudor, BAZ2B inh, HP1b binding inh)
O=C(O)Cc1ccc(C(=O)c2ccc(Cl)cc2)s1	G9a block inconclusive
C#CCOCCOCCOCCNc1nc(N2CCN(C(=O)[C@H]([C@@H](C)CC)n3cc(CCC(=O)O)nn3)CC2)nc(N2CCN(C(=O)[C@H](CCCCN)n3cc(CCC(=O)O)nn3)CC2)n1	none (no result: BAZ2B inh, G9a block, Sfp inh)
COc1ccc(-c2c3c(=O)n(C)c(=O)n(C)c3cn2-c2cccc(N)c2)cc1	JMJD2A Tudor inconclusive, BAZ2B inh inconclusive, HP1b binding inh inconclusive, G9a block 11µM (no result: Sfp inh)
Cc1ccc(S(=O)(=O)NCCc2ccc(S(N)(=O)=O)cc2)cc1	G9a block 14µM
O=[N+]([O-])c1ccc(S(=O)(=O)Nc2ccc(S(=O)(=O)N3CCCC3)cc2)cc1	G9a block 35µM
CC(=O)C(Cl)C(=O)Nc1ccccc1 (stereo not given)	G9a block 45µM, Sfp inh inconclusive
Cc1cccc(OCCCSc2nc(-c3ccc(C(C)(C)C)cc3)nc3cc(=O)[nH]n23)c1C	JMJD2A Tudor 25µM, BAZ2B inh 56µM (no result: Sfp inh)
CNCC(=O)NCC(=O)N[C@@H](Cc1ccccc1)C(=O)N[C@@H](CC(C)C)C(=O)O	none (no result: JMJD2A Tudor, BAZ2B inh, HP1b binding inh)
CC1CCN(C(=O)c2ccc(SCc3ccccc3F)c([N+](=O)[O-])c2)CC1	JMJD2A Tudor inconclusive, HP1b binding inh inconclusive, G9a block 28.2µM
CN(C)C1C(=O)C(C(N)=O)=C(O)[C@@]2(O)C(=O)C3=C(O)c4c(O)ccc(Cl)c4[C@@H](O)C3C[C@@H]12 (stereo not given in full)	G9a block 35µM (no result: JMJD2A Tudor, BAZ2B inh, HP1b binding inh, Sfp inh)
Cc1ccc(-c2csc(-c3cc4c([nH]c3=O)CC(c3ccccc3)CC4=O)n2)cc1 (stereo not given)	JMJD2A Tudor 89.1µM, BAZ2B inh 79.4µM, G9a block 2.51µM (no result: Sfp inh)
Cc1cc(/C=C2/C(=O)N(C)C(=S)N2C)ccc1N1CCCC1	JMJD2A Tudor 14µM, BAZ2B inh 14µM, HP1b binding inh 35µM, G9a block 8.9µM
Cc1ccc(Nc2cc(C)nc3ncnn23)c(C)c1	none
